The list is not random: actives were taken first. Their share in the collection is about 9.4%.
Rab9 prom act – activates the Rab9 promoter. AID 485297. Huh7 Rab9 promoter-luciferase reporter, luminescence, 24 h. Potency, µM (doses to about 9.22 µM), for inactives: at the highest dose activation, negative = inhibition, usual class: activators. hit rate 2.8% among 320,000; note: % of control where 0% means no effect; nearly all actives have a fitted effect of over 60% in size
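Huh7 cells stably carrying Rab9 promoter–luciferase reporter, plated 1500 cells/well, compound added after 2 h and incubated 24 h at 37 °C; luciferase luminescence then read after 10 min with detection reagent.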
FLuc modulator – counter-screen for miR-21 project: firefly luciferase inhibitors or activators; P08659; purified FLuc, Km substrates, luminescence inhibition; Potency, µM (doses to about 57.5 µM), without a hit: at the top dose activity change, negative = inhibition, most hits filed as inhibitors; hit rate 6.9% among 360,000; AID 588342;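 note: plate controls were vehicle for no effect and reference inhibitor for full effect; nearly all actives have a fitted effect of over 55% in size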
Target sequence (P08659 whole entry, looked up): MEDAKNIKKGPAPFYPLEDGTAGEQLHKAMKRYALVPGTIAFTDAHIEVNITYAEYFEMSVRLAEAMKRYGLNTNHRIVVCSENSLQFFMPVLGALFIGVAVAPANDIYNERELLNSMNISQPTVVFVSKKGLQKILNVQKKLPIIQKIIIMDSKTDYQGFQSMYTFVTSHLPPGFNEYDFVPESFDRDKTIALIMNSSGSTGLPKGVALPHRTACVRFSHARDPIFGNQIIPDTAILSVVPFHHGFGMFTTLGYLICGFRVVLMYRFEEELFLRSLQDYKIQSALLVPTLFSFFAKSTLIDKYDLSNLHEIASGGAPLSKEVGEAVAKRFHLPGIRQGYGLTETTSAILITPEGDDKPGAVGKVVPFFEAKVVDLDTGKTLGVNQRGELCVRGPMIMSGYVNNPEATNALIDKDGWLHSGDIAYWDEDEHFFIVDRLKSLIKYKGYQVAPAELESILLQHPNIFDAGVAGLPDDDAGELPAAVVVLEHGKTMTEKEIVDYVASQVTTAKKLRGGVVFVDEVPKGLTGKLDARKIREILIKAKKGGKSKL
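Purified P. pyralis luciferase (10nM final) with 10uM D-luciferin and 10uM ATP (Km levels) in 50mM Tris acetate pH 7.5, 10mM Mg acetate, 0.01% Tween-20, 0.05% BSA; qHTS 6-point titration, ~60 µM downward; luminescence read.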
ELG1 genotoxic – inducers of genotoxicity in HEK293T ELG1-luciferase cells | hit rate 1.3% among 330,000 | AID 504466 | HEK293T ELG1-luciferase reporter, luminescence, 16 h | Potency, µM (highest dose often 46 µM), for the others: at the top dose activity change, positive = activation, actives largely listed as activators; note: % of control where 0% means no effect; nearly all actives have a fitted effect of over 60% in size
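DMSO vehicle served as control against compound-treated ELG1-luciferase HEK293T cells; exposure lasted 16 hr at 37 °C and 5% CO2, followed by ONE-Glo luminescence detection after 30 min.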
SMN2 splice enh – increases expression of the SMN2 splice variant; HEK293 SMN2-luciferase splicing reporter, luminescence, 30-36 h; Potency, µM (doses to about 46.1 µM), without a hit: at the top dose activity change, positive = activation, actives largely listed as activators; hit rate 2.8% among 210,000; note: % of control where 0% means no effect; nearly all actives have a fitted effect of over 55% in size
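HEK293 cells carry an SMN2 minigene-luciferase reporter in which exon 7 inclusion puts luciferase in frame. Cells were seeded at 2000 cells/well, attached for 10-12 hours, then exposed to compounds for 30-36 hours at 37C before ONE-Glo luminescence.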
NPC1 prom act – activators of NPC1 promoter; Huh7 NPC1 promoter luciferase reporter, 24 h; AID 485313; hit rate 2.4% among 320,000; Potency, µM (doses to about 9.22 µM), without a hit: at the top dose activation, usual class: activators; note: % of control where 0% means no effect; nearly all actives have a fitted effect of over 60% in size
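Luminescence read-out of NPC1 promoter-driven luciferase in stably transfected Huh7 cells; compounds delivered in DMSO and left 24 h at 37C, 5% CO2, qHTS titration format.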
ELG1 repair inh – ELG1-dependent DNA repair inhibition. hit rate 2.3% among 330,000. AID 504467. Potency, µM (series often up to 46.1 µM), without a hit: at the top dose activity change, negative = inhibition, hits mostly inhibitors. HEK293T ELG1-luciferase reporter, luminescence, 16 h; DNA damage induced by 5-fluorouridine; note: % is set by controls: 0 for no effect and ±100 for the full control effect; nearly all actives have a fitted effect of over 55% in size
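Overnight (16 hr) co-exposure of 2,000 cells/well to 5-fluorouridine and compound at 37 °C preceded detection. Luciferase was quantified via ONE-Glo luminescence; loss of signal denotes inhibition.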
Numbers without * were called inactive; ? = inconclusive; / = no result shown; [ ] = another dose, or the depositor's remark. Calls come from the whole dose curve; as a rule, active = well fitted curve in the direction sought with a large enough effect; inconclusive = small, poorly fitted or top-dose-only effect, or another doubt; inactive = no such curve, though single readings can be large; an effect the other way counts as inactive or inconclusive. Potency is the fitted concentration of half-maximal effect.

SMILES	Rab9 prom act	FLuc modulator	ELG1 genotoxic	SMN2 splice enh	NPC1 prom act	ELG1 repair inh
O=C1c2cccc3c(N4CCCCC4)ccc(c23)C(=O)N1CCO	?	15µM*	?	10%	?	?
COCCn1c(SCC(=O)Nc2cccnc2Cl)nc2cc(Cl)ccc2c1=O	1%	/	-2%	/	-1%	?
Cc1csc2ncc(C(=O)Nc3ccc4c(c3)OCCO4)c(=O)n12	2.2µM*	?	2.3µM*	4.5µM*	?	?
COc1ccccc1NC(=O)Nc1ccc2c(c1)nnn2C	3.2µM*	12µM*	13µM*	?	?	?
c1ccc(-c2ccc(-c3cnc4n3CCCCC4)cc2)cc1	26%	12µM*	?	-15%	?	?
O=C(NCc1ccccc1Cl)c1ccc(NC(=O)c2nsc3ccccc23)cc1	/	3.8µM*	/	/	/	/
O=C1CC(c2ccccc2)CC(O)=C1C=Nc1ccc(Cl)cc1 (centres undefined)	-7%	-10%	0%	-4%[1.84 µM]	-3%	0%
Cc1cccc(N2CCN(c3ccc4cc(S(=O)(=O)N5CCC(C)CC5)ccc4n3)CC2)c1C	/	-1%	/	/	/	/
Cn1cccc1C(=O)N1CCC2(CCCN(Cc3ccncc3)C2)CC1	/	/	/	-11%	/	/
CCc1cccc(C)c1NC(=O)c1cc(S(=O)(=O)N(Cc2ccc(C(=O)OC)cc2)Cc2ccc(OC)c(OC)c2)ccc1F	/	5%	/	/	/	/
NC(=O)c1cccnc1Nc1cccc(F)c1	-2%	-13%	7%	8%	1%	20%
CCc1ccc(NC(=O)c2noc3c2CCCCC3)cc1	0.63µM*	2.1µM*	?	10µM*	0.71µM*	?
COc1ccc(Cn2c(SCc3ccc(C(=O)NC(C)c4ccccc4)cc3)nc3cccnc32)cc1 (centres undefined)	/	?	/	-9%	/	/
C=C(C(C)=O)C(O)c1ccco1 (centres undefined)	/	/	/	-3%	/	/
C(=N\Nc1nc(Nc2ccccc2)nc(N2CCOCC2)n1)/c1c[nH]c2ccccc12	-3%	4.3µM*	-8%	6%	-1%	16µM*
Cc1ccc(-c2nc(NC(=O)CSc3ncn[nH]3)ns2)cc1	16%	17µM*	6%	/	3%	0%
Cc1cccc(NC(=O)C2CCC(CNS(=O)(=O)c3csc(C(N)=O)c3)CC2)c1C (centres undefined)	/	-1%	/	/	/	/
CN(C)/C=N/c1cnc(C(=O)c2ccc(Cl)cc2)n1C	1.8µM*	11µM*	6.3µM*	11µM*	1.8µM*	?
CCc1ccccc1NC(=O)CN1C(=O)COc2ccc(S(=O)(=O)Nc3ccccc3)cc21	/	-12%	/	/	/	/
COc1ccc2[nH]cc(C(=O)NCCc3ccccc3)c(=O)c2c1	20%	-16%	5%	/	15%	-9%
O=C(CSc1nnc(NC(=O)c2ccc(F)cc2F)s1)NC1CC1	?	7.6µM*	?	/	?	?
CCOc1ccc(NC(=O)CC2C(=O)N(c3ccc(C)cc3)C(=O)N2Cc2ccc(OC)cc2)cc1 (centres undefined)	/	-12%	/	-2%	/	/
COc1ccc(-c2cc(C(=O)Nc3ccc(S(=O)(=O)Nc4onc(C)c4C)cc3)c3ccccc3n2)cc1	-3%	9.5µM*	2%	/	2%	?
Cc1cc(Br)ccc1NC(=O)c1cn(C2CCCC2)c(=O)c2c1c1ccccc1n2C	/	-1%	/	2%	/	/
COc1cccc(-c2nc(CS(=O)(=O)CC(=O)NCCc3ccc(OC)cc3OC)c(C)o2)c1	0%	0%	-7%	-33%	-2%	23µM*
SMILES	Rab9 prom act	FLuc modulator	ELG1 genotoxic	SMN2 splice enh	NPC1 prom act	ELG1 repair inh
CCOc1ccc2nc(SCC(=O)c3ccccc3)sc2c1	29%	15µM*	18µM*	16%	16%	?
Cc1ccc(N(Cc2cccs2)C(=O)c2ccco2)cc1	/	-20%	/	/	/	/
COc1ccc(Cl)c2sc(N3CCN(C(C)=O)CC3)nc12	-1%	2%	0%	/	12%	-12%
CCCn1c(C)cc(C(=O)Cn2nnc3ccccc3c2=O)c1C	0.89µM*	4.3µM*	?	13µM*	1µM*	?
COc1ccc(OCc2nnc(SCC(=O)Nc3cccc(C(C)=O)c3)o2)cc1	-1%	19µM*	-2%	/	-3%	2%
Cc1ccc(-c2cc(N)n(-c3ccc(F)cc3)n2)cc1	3.5µM*	9.5µM*	23µM*	13µM*	?	?
O=C(N/N=C/c1ccccc1F)c1ccccc1OCc1ccccc1	-19%	17µM*	-12%	/	-23%	?
Cc1noc(C)c1C(=O)Nc1nnc(-c2ccccc2)s1	6%	15µM*	2%	-22%	5%	13%
Cc1ccccc1-c1nnc(SCC#N)o1	0%	-13%	0%	/	0%	3%
CCCCCn1c(=O)[nH]c2cc(C(=O)NCc3ccc4c(c3)OCO4)ccc2c1=O	-5%	2%	7%	-2%	-3%	18%
CC(C)COc1ccc(CNC(=S)Nc2ccccc2)cc1Cl	0%	0%	-7%	/	-2%	-27%
O=C(O)CCC(=O)NNC(=O)c1cccc(Cl)c1	-4%	6%	2%	8%	0%	17%
Nc1c(C(=O)N2CCCC2)sc2nc(-c3ccccc3)ccc12	1.6µM*	4.8µM*	?	/	2µM*	?
O=C(CSc1ncc(-c2ccccc2)[nH]1)Nc1cccc(O)c1	13%	?	9%	0%	17%	16µM*
CC(=O)c1cccc(NC(=S)NC(=O)C(C)C)c1	-1%	4%	0%	13%	0%	16%
CS(=O)(=O)c1ccc(-c2cccc(NC(=O)COc3ccccc3)c2)nn1	0%	-17%	8%	/	1%	17%
O=c1c2ccccc2nc(/C=C/c2ccc3c(c2)OCO3)n1CCCO	13%	?	2%	-16%	14%	-6%
CC1C(=O)NN=C1C(=O)N/N=C\C(Br)=C\c1ccccc1 (centres undefined)	2.2µM*	1.5µM*	?	22µM*	2.5µM*	?
CCC(C)NC(=O)c1c(N)n(/N=C/c2cccnc2)c2nc3ccccc3nc12 (centres undefined)	2%	-3%	-18%	-13%	-2%	12µM*
CCOc1cc(-n2cnnn2)c(OCC)cc1NC(=O)c1cnccn1	15%	-1%	1%	20%	0%	6%
Cc1ccccc1NC(=O)Nc1ccc2c(c1)OCO2	2.8µM*	?	?	/	?	?
CC(=O)Nc1cccc(-c2csc(Nc3cc(C)ccn3)n2)c1	1.3µM*	2.7µM*	-14%	?	2.5µM*	?

Screens deposited in PubChem BioAssay by National Center for Advancing Translational Sciences (NCATS).
